Records with an inconclusive call do not appear. The source made the active and inactive calls. Calls follow the shape of the dose curve; as a rule, active = well fitted curve in the direction sought with a large enough effect; inconclusive = small, poorly fitted or top-dose-only effect, or another doubt; inactive = no such curve, though single readings can be large; an effect the other way counts as inactive or inconclusive.

A short description of assay [1]: qHTS of pediatric cancer cell lines to identify multiple opportunities for drug repurposing: Primary screen for DAOY cells (AID 1347090). Also: series mostly up to about 46 µM; nearly all actives have a fitted effect of over 55% in size. In outline:
(§1)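 Viability measured as metabolically active cells via CellTiter-Glo luminescence following 48 hours of compound exposure, 11-point dilutions in confirmatory testing. 500-1,000 cells/well plated 5 hours before dosing; controls were DMSO and 2.3 µM bortezomib.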
(In general: Quantitative high-throughput screening tests each substance at several concentrations.)

Assay [2] is described as follows: qHTS of pediatric cancer cell lines to identify multiple opportunities for drug repurposing: Primary screen for SJ-GBM2 cells (AID 1347091). The procedure, abridged: as §1
Assay [3] can be described thus: qHTS of pediatric cancer cell lines to identify multiple opportunities for drug repurposing: Primary screen for A673 cells (AID 1347092). Also: nearly all actives have a fitted effect of over 45% in size. Also: potency is read from the fitted curve at half-maximal effect. The procedure, abridged: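 Titration-based qHTS on A673 cells: MIPE compounds spanned 11 points (0.78 nM to 46 µM final), NPC compounds 8 points (0.59 nM to 46 µM final). Viability after 48 h was measured by ATP luminescence.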

Assay [4] in a line: qHTS of pediatric cancer cell lines to identify multiple opportunities for drug repurposing: Primary screen for SK-N-MC cells (AID 1347093). Also: series mostly up to about 46 µM. The procedure, abridged: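 Metabolically active cells were quantified by ATP-dependent luminescence (CellTiter-Glo, 15 min at room temperature) following 48 h treatment. Cells had been plated at 500-1,000 per well and settled for 5 h beforehand.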

A short description of assay [5]: qHTS of pediatric cancer cell lines to identify multiple opportunities for drug repurposing: Primary screen for BT-37 cells (AID 1347094). Also: series mostly up to about 57 µM. The procedure, abridged:
(§2)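 Cells plated at 500-1,000/well in growth medium, compounds added after 5 h. MIPE tested at 11 points (from 0.78 nM), NPC at 8 points (from 0.59 nM). CellTiter-Glo luminescence after 48 h; concentration-response curves from primary screen.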

Assay [6] can be described thus: qHTS of pediatric cancer cell lines to identify multiple opportunities for drug repurposing: Primary screen for NB-EBc1 cells (AID 1347095). The procedure, abridged:
as §2

A short description of assay [7]: qHTS of pediatric cancer cell lines to identify multiple opportunities for drug repurposing: Primary screen for U-2 OS cells (AID 1347096). Also: nearly all actives have a fitted effect of over 50% in size. The procedure, abridged: (§3)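 Viability after 48 h compound treatment at 37C, 500-1,000 cells/well, read as ATP luminescence with CellTiter-Glo. Primary screens used 11-point (MIPE, 0.78 nM-46 µM) or 8-point (NPC, 0.59 nM-46 µM) final concentrations; follow-up screens used 11-point dilutions.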

Assay [8] can be described thus: qHTS of pediatric cancer cell lines to identify multiple opportunities for drug repurposing: Primary screen for Saos-2 cells (AID 1347097). Also: nearly all actives have a fitted effect of over 40% in size. Also: potency is read from the fitted curve at half-maximal effect. In outline:
as §2

Assay [9] is described as follows: qHTS of pediatric cancer cell lines to identify multiple opportunities for drug repurposing: Primary screen for SK-N-SH cells (AID 1347098). Also: nearly all actives have a fitted effect of over 65% in size. Also: potency is read from the fitted curve at half-maximal effect. In outline:
(§4)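 Cells (500-1,000/well) rested 5 h, then received compounds for 48 h; metabolically active cells were measured by CellTiter-Glo luminescence. Final concentrations spanned up to 46 µM (MIPE, 11-point) or 0.59 nM-46 µM (NPC, 8-point) in primary screens, 11-point in follow-ups.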

Assay [10] can be described thus: qHTS of pediatric cancer cell lines to identify multiple opportunities for drug repurposing: Primary screen for NB1643 cells (AID 1347099). Also: nearly all actives have a fitted effect of over 50% in size. Also: potency is read from the fitted curve at half-maximal effect. The procedure, abridged:
as §2

Assay [11] is described as follows: qHTS of pediatric cancer cell lines to identify multiple opportunities for drug repurposing: Primary screen for LAN-5 cells (AID 1347100). Also: potency is read from the fitted curve at half-maximal effect. The procedure, abridged: as §3
The nature of assay [12]: qHTS of pediatric cancer cell lines to identify multiple opportunities for drug repurposing: Primary screen for BT-12 cells (AID 1347101). Also: nearly all actives have a fitted effect of over 25% in size. The procedure, abridged: as §4
Assay [13] can be described thus: qHTS of pediatric cancer cell lines to identify multiple opportunities for drug repurposing: Primary screen for Rh18 cells (AID 1347102). Also: nearly all actives have a fitted effect of over 65% in size. The procedure, abridged:
as §3

Assay [14] in a line: qHTS of pediatric cancer cell lines to identify multiple opportunities for drug repurposing: Primary screen for OHS-50 cells (AID 1347103). Also: nearly all actives have a fitted effect of over 40% in size. In outline: as §4
Assay [15] in a line: qHTS of pediatric cancer cell lines to identify multiple opportunities for drug repurposing: Primary screen for RD cells (AID 1347104). Also: nearly all actives have a fitted effect of over 55% in size. In outline:
as §2

Assay [16] is described as follows: qHTS of pediatric cancer cell lines to identify multiple opportunities for drug repurposing: Primary screen for MG 63 (6-TG R) cells (AID 1347105). Also: nearly all actives have a fitted effect of over 50% in size. In outline:
as §2

Assay [17] in a line: qHTS of pediatric cancer cell lines to identify multiple opportunities for drug repurposing: Primary screen for control Hh wild type fibroblast cells (AID 1347106).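 Also: series mostly up to about 46 µM; a drop in luminescence marks cytotoxicity and a rise apparent proliferation; nearly all actives have a fitted effect of over 55% in size.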 The procedure, abridged: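 Cells (500-1,000/well) in growth media were settled 5 h at 37 degrees C, then given compounds for 48 h. Viability was read as CellTiter-Glo luminescence. Primary runs used MIPE at 11 points (0.78 nM-46 µM) and NPC at 8 points (0.59 nM-46 µM); follow-ups used 11 points.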

Assay [18] in a line: qHTS of pediatric cancer cell lines to identify multiple opportunities for drug repurposing: Primary screen for Rh30 cells (AID 1347107). Also: series mostly up to about 46 µM; nearly all actives have a fitted effect of over 75% in size. In outline: as §3
Assay [19] is described as follows: qHTS of pediatric cancer cell lines to identify multiple opportunities for drug repurposing: Primary screen for Rh41 cells (AID 1347108).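 Also: series mostly up to about 46 µM; luminescence drop marks cytotoxic hits; nearly all actives have a fitted effect of over 70% in size.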 The procedure, abridged:
as §2

In assay [20] the target is Furin (Homo sapiens) (UniProt P09958). Kind of assay: Furin counterscreen qHTS for Zika virus inhibitors (AID 1347149). Also: nearly all actives have a fitted effect of over 70% in size. Also: potency is read from the fitted curve at half-maximal effect. The procedure, abridged: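 Counterscreen measures cleavage of 2 microM BOC-RVRR-AMC, below its ~15 microM Km, by 5 nM full-length human furin at pH 7.0 after a 15-min compound preincubation. Inhibition derives from the 15-min fluorescence increase at 37C.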
Chain of Furin (Homo sapiens) (P09958 whole entry, looked up): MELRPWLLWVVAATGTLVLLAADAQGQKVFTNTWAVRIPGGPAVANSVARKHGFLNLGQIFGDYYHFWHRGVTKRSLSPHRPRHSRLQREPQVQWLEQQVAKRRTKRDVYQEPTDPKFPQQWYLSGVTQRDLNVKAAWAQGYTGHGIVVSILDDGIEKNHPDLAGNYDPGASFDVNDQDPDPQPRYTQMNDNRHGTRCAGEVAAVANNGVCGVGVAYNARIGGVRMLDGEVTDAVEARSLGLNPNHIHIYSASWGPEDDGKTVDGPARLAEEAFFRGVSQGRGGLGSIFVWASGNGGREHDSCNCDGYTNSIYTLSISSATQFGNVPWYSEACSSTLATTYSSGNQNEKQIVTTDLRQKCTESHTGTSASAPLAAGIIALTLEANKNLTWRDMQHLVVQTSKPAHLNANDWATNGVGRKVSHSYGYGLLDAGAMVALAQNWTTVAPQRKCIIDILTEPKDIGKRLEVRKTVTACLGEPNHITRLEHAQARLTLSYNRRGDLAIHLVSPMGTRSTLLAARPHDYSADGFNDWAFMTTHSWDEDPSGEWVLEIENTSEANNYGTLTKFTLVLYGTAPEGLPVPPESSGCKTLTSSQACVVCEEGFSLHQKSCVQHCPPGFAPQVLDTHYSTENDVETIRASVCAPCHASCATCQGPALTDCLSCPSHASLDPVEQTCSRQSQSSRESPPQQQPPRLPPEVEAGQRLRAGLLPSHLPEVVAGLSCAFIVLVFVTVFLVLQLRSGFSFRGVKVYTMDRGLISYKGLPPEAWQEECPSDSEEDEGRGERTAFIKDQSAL

For the molecule `CCOCCOC(=O)/C=C/c1ccc(OC)cc1`, the molecule was called inactive in assay [1], in assay [2], in assay [4], in [5], in assay [6] and in assay [7]. For the same molecule, the molecule was called inactive in [12], in assay [13], in assay [14], in assay [15], in [16] and in [17]. For the same molecule, the molecule was classed as inactive in assay [18] and in assay [19]. The Potency entry in [3], in assay [8], in assay [9], in [10] and in assay [11] was “inactive” each time.
On to `O=C(O)c1c(O)c(-c2ccccc2)nc2ccccc12`, for which the call in assay [1], in [2], in [5], in assay [7], in [12] and in assay [13] was inactive. In addition, the outcome in assay [14], in [15], in assay [16], in [17], in assay [18] and in assay [19] was inactive. Besides, the Potency result in assay [3], in assay [8], in assay [9], in assay [10] and in [11] was “inactive” in each case.
`O=C(O)/C=C/c1ccc(-c2ccc(O)c(C34CC5CC(CC(C5)C3)C4)c2)cc1`: the Potency in assay [20] is 44.1 µM (active).
Take `O=C(N/N=C/c1ccc(O)c(O)c1)c1cc2ccccc2cc1O`: in assay [20], the Potency result was “inactive”.
For `O=C(Nc1ccc(S(=O)(=O)Nc2nccs2)cc1)C(c1ccccc1)c1ccccc1`, the Potency result in [20] is “inactive”.
Take `Cc1ccc(N)cc1O`: the call in assay [2], in [16] and in [17] was inactive. Further, the Potency was 30.6 µM (active) in assay [3] and 31.4 µM (active) in assay [9].
Consider `O=C(O)c1ccccc1NCCc1ccccc1`, for which the molecule was called inactive in [1], in assay [2], in assay [5], in [6], in assay [7] and in assay [12]. Besides, the result in assay [13], in assay [14], in [15], in assay [16], in assay [17] and in [18] was inactive. Also, the call in assay [19] was inactive. The Potency result in assay [3], in assay [8], in assay [9], in assay [10] and in assay [11] was “inactive” each time.
`CC1=C(C(=O)OCc2ccccc2)C(c2ccc(-c3ccccc3)cc2)NC(=O)N1CCCCCC(=O)O` (stereo unspecified): in assay [20], the Potency was 39.3 µM (active).
Turning to `CCc1c(-c2ccccc2)c(-c2ccccc2)nn1-c1ccccc1-c1cccc(OCC(=O)O)c1`, in assay [20], the Potency was 30.4 µM (active).
As for `CCC(C(=O)O)c1ccc(N2Cc3ccccc3C2=O)cc1` (stereo unspecified), the call in assay [1], in assay [2], in assay [4], in [5], in assay [6] and in [7] was inactive. The result in [12], in assay [13], in assay [14], in assay [15], in assay [16] and in assay [17] was inactive. The molecule was classed as inactive in assay [18] and in assay [19]. Besides, the Potency entry in assay [3], in assay [8], in assay [9], in [10] and in [11] was “inactive” in each case.
Turning to `CC1(C)CCC(C)(C)c2cc(C3(c4ccc(C(=O)O)cc4)OCCO3)ccc21`, the Potency entry in assay [20] is “inactive”.
Take `Nc1ncnc2c([C@@H]3N[C@H](CO)[C@@H](O)[C@H]3O)c[nH]c12`: in assay [20], the Potency result was “inactive”.
As to `N#CC(c1ccnc(OCc2ccc(CN3CCOCC3)cc2)n1)c1nc2ccccc2s1` (stereo unspecified), the Potency result in assay [20] was “inactive”.
Consider `CC(C)c1cccc2c(-c3ccccc3)cc(-c3ccc(-c4ccc(C(=O)O)cc4)[nH]3)nc12`, for which the Potency in [20] was 39.3 µM (active).
In the case of `Nc1ccccc1N`, the outcome in [2], in assay [16] and in assay [17] was inactive. The Potency in [3] is 15.4 µM (active); in assay [8], 30.6 µM (active); in [10], 30.6 µM (active); in assay [11] it was 17.2 µM (active).
On to `O=C(O)Cc1ccc2oc(-c3ccc(NC(=O)/C=C/c4ccc(Br)cc4)c(F)c3)nc2c1`, for which the Potency in assay [20] is 55.5 µM (active).
Same read-out and setting: the same measure for `COc1ccc(C(=O)n2c(C)c(Cc3cccc(O[C@@H](C)C(=O)O)c3)c3cc(OC(F)(F)F)ccc32)cc1`: 49.4 µM (active).

For the origin of these results see PubChem BioAssay (NCATS).
